Pol iota inh – qHTS for Inhibitors of Polymerase Iota | DNA polymerase iota (Homo sapiens), Q9UNA4 | Pol iota fluorescent replication assay, 10 min | Potency, µM (top dose mostly 115 µM), most hits filed as inhibitors | actives 1% (n = 390,000)
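Fluorescent replication assay read twice, at 0 min and 10 min after adding 50 nM (final) substrate. Enzyme (10 nM) and compounds were first incubated 15 min at room temperature; enzyme-free buffer wells were negative controls.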
FEN1 inh – qHTS Assay for the Inhibitors of Human Flap endonuclease 1 (FEN1); Recombinant FEN1 flap cleavage, fluorescence, 15 min; Potency, µM (series often up to 114 µM), usual class: inhibitors; actives 0.35% (n = 390,000); P39748; AID 588795, 2011; note: nearly all actives have a fitted effect of over 65% in size
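Concentration–response screening of FEN1 (10 nM): 15 min compound preincubation at room temperature, reaction started with 50 nM substrate and read at 0 and 15 min. Corrected, normalized data were fitted by a four-parameter Hill equation.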
POLB inh – qHTS Assay for Inhibitors of DNA Polymerase Beta; P06746; Pol beta primer extension/strand displacement, fluorescence kinetic; Potency, µM (titrated, usually from 114 µM), actives largely listed as inhibitors; actives 1.3% (n = 340,000); AID 485314, 2010
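10 nM enzyme + cpd, 15 min RT; start with substrate 50 nM final; read 0 min and after 10 min RT. Corrected, normalized data; 4-parameter Hill curve fit.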
WRN inhibitor – qHTS for Inhibitors of WRN Helicase; Bifunctional 3'-5' exonuclease/ATP-dependent helicase WRN (Homo sapiens), Q14191; WRN helicase unwinding, fluorescent forked duplex, kinetic; Potency, µM (top dose mostly 114 µM), usual class: inhibitors; actives 0.46% (n = 360,000); note: nearly all actives have a fitted effect of over 55% in size
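Screening of the MLSMR collection measured strand separation of a quenched forked DNA duplex (100 nM) by 20 nM WRN with 2 mM ATP, all final. Compounds were preincubated with enzyme 15 min at room temperature.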
POLH inh – qHTS for Inhibitors of Polymerase Eta; DNA polymerase eta (Homo sapiens), Q9Y253; recombinant Pol eta, fluorescent DNA replication assay; Potency, µM (doses to about 114 µM), most hits filed as inhibitors; actives 1.2% (n = 390,000); AID 588591, 2011
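Fluorescent replication assay: 50 nM final substrate added after a 15 min room-temperature compound preincubation with 10 nM enzyme. Signal taken at 0 min and again at 10 min.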
POLK inh – qHTS for Inhibitors of Polymerase Kappa; DNA polymerase kappa (Homo sapiens), Q9UBT6; purified Pol kappa, fluorescent DNA synthesis assay, 10 min; Potency, µM (series often up to 107 µM), usual class: inhibitors; actives 0.53% (n = 400,000)
Target sequence (Q9UBT6 whole entry, looked up): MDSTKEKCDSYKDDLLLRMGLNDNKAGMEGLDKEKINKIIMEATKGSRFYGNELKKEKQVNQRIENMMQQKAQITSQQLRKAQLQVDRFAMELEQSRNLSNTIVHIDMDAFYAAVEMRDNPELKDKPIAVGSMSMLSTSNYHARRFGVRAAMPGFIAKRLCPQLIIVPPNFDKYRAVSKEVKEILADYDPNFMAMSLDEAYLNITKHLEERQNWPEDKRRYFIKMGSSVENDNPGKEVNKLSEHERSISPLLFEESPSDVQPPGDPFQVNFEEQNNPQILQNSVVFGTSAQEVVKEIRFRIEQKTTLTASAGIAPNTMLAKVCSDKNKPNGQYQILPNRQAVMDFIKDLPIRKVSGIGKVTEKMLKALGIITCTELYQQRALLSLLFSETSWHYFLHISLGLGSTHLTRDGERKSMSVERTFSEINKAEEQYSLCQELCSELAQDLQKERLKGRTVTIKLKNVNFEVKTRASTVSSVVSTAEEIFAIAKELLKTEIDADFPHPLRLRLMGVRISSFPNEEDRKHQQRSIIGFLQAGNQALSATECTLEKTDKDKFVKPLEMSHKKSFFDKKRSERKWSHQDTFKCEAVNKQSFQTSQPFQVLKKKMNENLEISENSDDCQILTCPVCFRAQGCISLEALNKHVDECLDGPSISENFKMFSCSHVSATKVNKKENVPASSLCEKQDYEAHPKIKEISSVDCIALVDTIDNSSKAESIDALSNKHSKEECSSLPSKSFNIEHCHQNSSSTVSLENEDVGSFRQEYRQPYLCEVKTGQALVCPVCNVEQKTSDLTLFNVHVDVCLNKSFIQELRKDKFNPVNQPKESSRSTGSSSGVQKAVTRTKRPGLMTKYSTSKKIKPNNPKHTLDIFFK
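Readout: fluorescence, taken kinetically at 0 and 10 min. Conditions: 10 nM Pol kappa, 15 min RT compound preincubation, 50 nM substrate final. Controls: enzyme-free buffer wells.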
Each line names hits and unclear results; the compound was inactive in the other large screens. In the library only some 2.4% were active in any assay of this set; here they are far more common. Calls come from the whole dose curve; as a rule, active = well fitted curve in the direction sought with a large enough effect; inconclusive = small, poorly fitted or top-dose-only effect, or another doubt; inactive = no such curve, though single readings can be large; an effect the other way counts as inactive or inconclusive.

CCn1c(C)nc2cc(C(=O)N/N=C/c3ccc(O)c(O)c3O)ccc21	Pol iota inh inconclusive, FEN1 inh inconclusive, POLB inh 1.6µM, WRN inhibitor 18µM, POLH inh 5µM, POLK inh 10µM
COc1ccc(CCNC(=O)Cn2c(=O)n(-c3ccc(OC)c(OC)c3)c(=O)c3ccccc32)cc1OC	Pol iota inh inconclusive, POLK inh 79µM (no result: WRN inhibitor)
COc1ccc(NC(=O)COC(=O)c2c3c(nc4ccccc24)CCCC3)cc1	none
O=C(NCc1ccccc1)c1cccc(Br)n1	Pol iota inh 79µM
O=C(Nc1ccc(Cl)cc1Cl)[C@@H]1CC=C[C@@H]2CCN(C3CCCCC3)C(=O)[C@@H]21	none (no result: POLB inh, WRN inhibitor, POLH inh)
CC(C)c1nc(N2CCN(C(=O)c3ccccc3)CC2)c(C#N)c2c1COC(C)(C)C2	Pol iota inh inconclusive
CO[C@H]1OC2O[C@@]3(C)CC[C@H]4[C@H](C)CC[C@@H]([C@H]1C)[C@@]24OO3 (some centres not stated)	none (no result: Pol iota inh, FEN1 inh, POLB inh, WRN inhibitor, POLH inh)
CCOC(=O)Cn1c(=O)c2c(nc(N3CCOCC3)n2Cc2ccccc2)n(C)c1=O	none (no result: WRN inhibitor)
COc1cc2nc(N3CCCN(C)CC3)nc(OC3CCN(C)CC3)c2cc1OC	none (no result: POLB inh, WRN inhibitor, POLH inh)
COC(=O)c1sc2cccc(F)c2c1S(=O)(=O)N1CCN(c2cccc(C)c2)C(C)C1 (configuration not stated)	none (no result: WRN inhibitor)
COc1c(Br)cc(/C=N/n2c(-c3ccccc3)n[nH]c2=S)c(O)c1Br	Pol iota inh inconclusive, FEN1 inh inconclusive, POLB inh 3.55µM, WRN inhibitor inconclusive, POLH inh 79.4µM, POLK inh 2µM
Cc1ccccc1Nc1nn2c(=O)c3ccc(C(=O)NCC(C)c4ccccc4)cc3nc2s1 (configuration not stated)	none (no result: WRN inhibitor)
CCc1nc(C)cn1S(=O)(=O)c1ccc(Cl)c(Cl)c1OC	none (no result: WRN inhibitor)
CCN1/C(=C/c2ccc3cccc(C)c3[n+]2CC)Sc2ccccc21	Pol iota inh inconclusive, FEN1 inh 40µM, POLB inh 50µM, WRN inhibitor inconclusive
CN(C)c1ccc(/C=C(\C#N)C(=O)NCc2ccco2)cc1	POLB inh 56µM (no result: Pol iota inh, FEN1 inh, WRN inhibitor, POLH inh, POLK inh)
COc1cccc(/C=N/NC(=O)c2c(C)nc3ccc(Br)cn23)c1O	Pol iota inh inconclusive, POLB inh 79µM
Cc1o[nH]c(=O)c1CCC(N)C(=O)O (configuration not stated)	none (no result: Pol iota inh, FEN1 inh, POLB inh, WRN inhibitor, POLH inh)
COc1ccc(C2=C(C)C(N3CCN(c4ccc(OC)cc4)CC3)=NS2(=O)=O)cc1	none (no result: WRN inhibitor)
N[C@H](C(=O)O)C1[C@H](C(=O)O)[C@H]1C(=O)O (some centres not stated)	none (no result: Pol iota inh, FEN1 inh, POLB inh, WRN inhibitor, POLH inh)
CCCCc1nc2sc3c(SCC(=O)NCc4ccco4)ncnc3c2c2c1CCC2	POLB inh inconclusive, POLH inh 22µM
CSC1=NSC2=NC(=O)/C(=C\c3cccs3)C(=N)N12	none
Oc1c(Br)cc(/C=N/n2c(-c3ccccc3)n[nH]c2=S)c(Br)c1O	POLB inh 0.251µM (no result: Pol iota inh, FEN1 inh, WRN inhibitor, POLH inh, POLK inh)
CC1CCCC(C)N1C(=O)COC(=O)c1ccc(S(=O)(=O)N(C)c2ccccc2)cc1 (configuration not stated)	none (no result: POLB inh)
COc1ccccc1CNc1ncnc2ccc(-c3cccc(NS(C)(=O)=O)c3)cc12	none (no result: Pol iota inh, FEN1 inh, POLB inh, WRN inhibitor, POLH inh)
Cn1cnnc1SCC(=O)Nc1nc(-c2ccccc2)cs1	POLB inh 16µM
CCS(=O)(=O)Nc1cc2c3c(c1)CCN3C(=O)CC2	Pol iota inh 25µM, POLK inh 79µM
Cc1[nH][nH]c(=O)c1C(c1ccc(-c2ccc(Cl)c(Cl)c2)o1)c1c(C)[nH][nH]c1=O	Pol iota inh 3.5µM, POLH inh inconclusive
COc1cc2cccc(OC)c(=O)c2c(O)c1OC	none
CC(=O)C(C(C)=O)C1(O)C(=O)c2ccccc2C1=O	Pol iota inh 3.16µM, POLB inh inconclusive, POLH inh 89.1µM
CN(C)c1ccc(/C=C2\C(=N)N3N=C(CC(=O)N4CCCCC4)SC3=NC2=O)cc1	Pol iota inh 50.1µM, POLB inh inconclusive, WRN inhibitor inconclusive, POLH inh inconclusive, POLK inh inconclusive
O=C1C2CC=CCC2C(=O)N1c1ncn[nH]1 (configuration not stated)	none
CC(C)C(C)(C#N)NC(=O)CSc1nc2scc(-c3ccco3)c2c(=O)n1-c1ccccc1 (configuration not stated)	Pol iota inh inconclusive, POLB inh 28µM
COC(=O)C1CCN(C(=O)COC(=O)c2cc(-c3ccccc3)nc3ccc(OC)cc23)CC1	Pol iota inh 20µM, POLH inh 39.8µM (no result: POLB inh)
CCCCN(CCCN)c1ccc(Br)cn1	none (no result: POLB inh, WRN inhibitor, POLH inh)
CCn1c(SCC(=O)c2ccc(O)c(O)c2)nnc1-c1ccccc1	Pol iota inh inconclusive, POLB inh inconclusive, POLH inh inconclusive, POLK inh inconclusive
Cc1ccc(CNC(=O)CSc2nc(=O)n3ccccc3n2)cc1	none (no result: POLB inh)
O=C(C[n+]1cccc(Br)c1)c1ccc(Br)cc1	Pol iota inh inconclusive (no result: POLB inh, WRN inhibitor, POLH inh)
CC(=O)c1ccc(S(=O)(=O)N2CCN(C(C)=O)CC2)cc1	POLH inh 22µM
Cc1ccc(-c2nc(-c3cc4cccc(OCc5ccc(F)cc5)c4oc3=O)no2)cc1	POLB inh inconclusive (no result: WRN inhibitor)
Cc1cccc(N2CCN(c3ccc(C(=O)O)cc3NC(=O)c3cccc(Cl)c3)CC2C)c1 (configuration not stated)	POLB inh 32µM (no result: WRN inhibitor)
CCCCn1c(/C=C/c2ccco2)nc2ccccc21	Pol iota inh inconclusive, POLB inh 8.91µM, POLH inh inconclusive
O=C(O)COc1ccc2c(c1)O/C(=C\c1cccs1)C2=O	POLH inh inconclusive
S=c1[nH]nc(-c2cc(-c3ccco3)[nH]n2)n1-c1cccc2ccccc12	Pol iota inh inconclusive, POLB inh 25µM, POLH inh inconclusive
Cc1cc(/C=C2\SC(=S)NC2=O)c(C)n1C1CC1	Pol iota inh inconclusive, POLB inh 25µM, WRN inhibitor inconclusive, POLH inh inconclusive, POLK inh inconclusive
Cc1cccc(CCNC(=O)c2cc3c(s2)-c2c(C)cccc2OC3)c1	POLB inh inconclusive (no result: WRN inhibitor)
O=C1/C(=C\c2ccc(O)cc2)SC(=S)N1Cc1ccccc1	Pol iota inh inconclusive, POLB inh inconclusive
Cc1ccc(S(=O)(=O)N2CCN(c3ccnc(-c4cccs4)n3)CC2)cc1	none (no result: POLB inh, WRN inhibitor, POLH inh)
O=C(COC(=O)c1cn(-c2ccccc2)nc1-c1ccccc1)Nc1ncc(Cl)cc1Cl	Pol iota inh inconclusive, POLB inh inconclusive, WRN inhibitor inconclusive, POLH inh 35µM, POLK inh inconclusive
CC(C)CN(C[C@@H](OP(=O)(O)O)[C@H](Cc1ccccc1)NC(=O)O[C@@H]1CCOC1)S(=O)(=O)c1ccc(N)cc1	none (no result: Pol iota inh, FEN1 inh, POLB inh, WRN inhibitor, POLH inh)
CC1=C(CO)C(=O)OC([C@@H](C)C2CC[C@H]3C4C[C@H]5O[C@]56[C@@H](O)C=CC(=O)[C@]6(C)C4CC[C@]23C)C1 (some centres not stated)	Pol iota inh inconclusive, POLB inh inconclusive, WRN inhibitor inconclusive, POLH inh 50.1µM

High-throughput results from PubChem BioAssay.
